# In PubChem BioAssay AID1159580 (chemical genetic matrix, 2015):
# “And” between values parts separate entries of the source, which are not always exact repeats. Identical values can stand only once. Among all 5,500 compounds or so, about 2,000 (36%) were called active. About 18% were inconclusive and are not listed. The list shows a part of the results. Unmarked numbers belong to inactive results. Rule as the data show it: active = normalized growth mostly below about 0.91 (no sharp cut-off); inconclusive = no clear call, values can overlap the other calls; inactive = mostly above about 0.92.
# Experiment: chemical genetic growth profiling, strain panel (AID 1159580);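 also: tested at 20 µM; growth read once vehicle control cultures reached saturation at 30 °C; 1 = growth at the plate median or of vehicle wells; lower values mean less growth of the strain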
# Conditions: S. cerevisiae deletion strains, growth OD
smiles,measurement,setting,value
Oc1cc(O)c2c(c1)O[C@H](c1cc(O)c(O)c(O)c1)[C@H](O)C2,normalized growth,"locus YAL021C, strain ccr4, stronger effect = lower value",0.992
same,normalized growth,"locus YAL026C, strain drs2, stronger effect = lower value",1.02
same,normalized growth,"locus YAL030W, strain snc1, stronger effect = lower value",1.01
same,normalized growth,"locus YBL061C, strain skt5, stronger effect = lower value",1.02
same,normalized growth,"locus YBR009C, strain hhf1, stronger effect = lower value",1.02
same,normalized growth,"locus YBR021W, strain FUR4, stronger effect = lower value",1.03
same,normalized growth,"locus YBR023C, strain chs3, stronger effect = lower value",1.02
same,normalized growth,"locus YBR171W, strain sec66, stronger effect = lower value",1.03
same,normalized growth,"locus YBR229C, strain ROT2, stronger effect = lower value",0.996
same,normalized growth,"locus YBR231C, strain swc5, stronger effect = lower value",1
same,normalized growth,"locus YBR279W, strain paf1, stronger effect = lower value",1.01
same,normalized growth,"locus YCL011C, strain gbp2, stronger effect = lower value",1.02
same,normalized growth,"locus YCL016C, strain dcc1, stronger effect = lower value",1.02
same,normalized growth,"locus YCL029C, strain bik1, stronger effect = lower value",0.986
same,normalized growth,"locus YCL061C, strain MRC1, stronger effect = lower value",1.02
same,normalized growth,"locus YCL069W, strain vba3, stronger effect = lower value",1.02
same,normalized growth,"locus YCR088W, strain abp1, stronger effect = lower value",1.02
same,normalized growth,"locus YDL005C, strain med2, stronger effect = lower value",1.03
same,normalized growth,"locus YDL035C, strain GPR1, stronger effect = lower value",1.03
same,normalized growth,"locus YDL040C, strain nat1, stronger effect = lower value",1.01
same,normalized growth,"locus YDL074C, strain BRE1, stronger effect = lower value",0.981
same,normalized growth,"locus YDL101C, strain DUN1, stronger effect = lower value",0.985
same,normalized growth,"locus YDL185W, strain tfp1, stronger effect = lower value",0.983
same,normalized growth,"locus YDL192W, strain arf1, stronger effect = lower value",0.982
same,normalized growth,"locus YDR001C, strain nth1, stronger effect = lower value",1.02
same,normalized growth,"locus YDR069C, strain doa4, stronger effect = lower value",0.993
same,normalized growth,"locus YDR101C, strain arx1, stronger effect = lower value",0.985
same,normalized growth,"locus YDR137W, strain rgp1, stronger effect = lower value",1.06
same,normalized growth,"locus YDR150W, strain NUM1, stronger effect = lower value",0.995
same,normalized growth,"locus YDR159W, strain sac3, stronger effect = lower value",1.18 [resistant] (active)
same,normalized growth,"locus YDR162C, strain NBP2, stronger effect = lower value",1.02
same,normalized growth,"locus YDR195W, strain ref2",1.05
same,normalized growth,"locus YDR297W, strain sur2, stronger effect = lower value",1.02
same,normalized growth,"locus YDR318W, strain mcm21, stronger effect = lower value",0.999
same,normalized growth,"locus YDR334W, strain swr1, stronger effect = lower value",1.02
same,normalized growth,"locus YDR335W, strain msn5, stronger effect = lower value",1.01
same,normalized growth,"locus YDR388W, stronger effect = lower value",0.988
same,normalized growth,"locus YDR392W, strain spt3, stronger effect = lower value",1.02
same,normalized growth,"locus YDR502C, strain sam2, stronger effect = lower value",1.02
same,normalized growth,"locus YEL003W, strain gim4, stronger effect = lower value",1.02
same,normalized growth,"locus YEL037C, strain rad23, stronger effect = lower value",1.01
same,normalized growth,"locus YEL061C, strain CIN8 (second series), stronger effect = lower value",1.03
same,normalized growth,"locus YEL061C, strain CIN8, stronger effect = lower value",0.999
same,normalized growth,"locus YER015W, strain faa2, stronger effect = lower value",0.999
same,normalized growth,"locus YER016W, strain bim1, stronger effect = lower value",1.02
same,normalized growth,"locus YER110C, stronger effect = lower value",0.984
same,normalized growth,"locus YER111C, strain swi4, stronger effect = lower value",1.01
same,normalized growth,"locus YER155C, strain BEM2 (second series), stronger effect = lower value",1.01
same,normalized growth,"locus YER155C, strain BEM2, stronger effect = lower value",1.01
same,normalized growth,"locus YER167W, strain BCK2, stronger effect = lower value",1.02
same,normalized growth,"locus YFR010W, strain ubp6, stronger effect = lower value",1.02
same,normalized growth,"locus YGL078C, strain dbp3, stronger effect = lower value",0.993
same,normalized growth,"locus YGL086W, strain mad1, stronger effect = lower value",0.993
same,normalized growth,"locus YGL167C, strain pmr1, stronger effect = lower value",1.01
same,normalized growth,"locus YGL173C, strain kem1, stronger effect = lower value",1.02
same,normalized growth,"locus YGL227W, strain vid30, stronger effect = lower value",1.02
same,normalized growth,"locus YGL240W, strain doc1, stronger effect = lower value",1.03
same,normalized growth,"locus YGL248W, strain PDE1, stronger effect = lower value",0.991
same,normalized growth,"locus YGL253W, strain hxk2, stronger effect = lower value",1.03
same,normalized growth,"locus YGR135W, strain pre9, stronger effect = lower value",0.99
same,normalized growth,"locus YGR252W, strain gcn5, stronger effect = lower value",1.02
same,normalized growth,"locus YHR013C, strain ard1, stronger effect = lower value",1.03
same,normalized growth,"locus YHR027C, strain rpn1, stronger effect = lower value",1.02
same,normalized growth,"locus YHR030C, strain SLT2, stronger effect = lower value",0.992 and 0.996
same,normalized growth,"locus YHR079C, strain IRE1 (second series), stronger effect = lower value",1.01
same,normalized growth,"locus YHR079C, strain IRE1, stronger effect = lower value",1.01
same,normalized growth,"locus YHR094C, strain hxt1, stronger effect = lower value",0.983
same,normalized growth,"locus YHR129C, strain ARP1, stronger effect = lower value",0.997
same,normalized growth,"locus YHR142W, strain chs7, stronger effect = lower value",1.04
same,normalized growth,"locus YHR200W, strain rpn10, stronger effect = lower value",0.994
same,normalized growth,"locus YIL066C, strain RNR3, stronger effect = lower value",1.01
same,normalized growth,"locus YIL073C, strain SPO22, stronger effect = lower value",1.01
same,normalized growth,"locus YIL125W, strain kgd1, stronger effect = lower value",0.997
same,normalized growth,"locus YIR030C, strain dcg1, stronger effect = lower value",1
same,normalized growth,"locus YJL092W, strain hpr5, stronger effect = lower value",1.02
same,normalized growth,"locus YJL095W, strain BCK1 (second series), stronger effect = lower value",1.02
same,normalized growth,"locus YJL095W, strain BCK1, stronger effect = lower value",0.947 and 1.01
same,normalized growth,"locus YJL115W, strain asf1, stronger effect = lower value",1.03
same,normalized growth,"locus YJL129C, strain trk1, stronger effect = lower value",1.08
same,normalized growth,"locus YJL134W, strain LCB3, stronger effect = lower value",0.992
same,normalized growth,"locus YJL154C, strain vps35, stronger effect = lower value",1.02
same,normalized growth,"locus YJL164C, strain tpk1, stronger effect = lower value",1.01
same,normalized growth,"locus YJL166W, strain qcr8, stronger effect = lower value",1.02
same,normalized growth,"locus YJL168C, strain set2, stronger effect = lower value",1
same,normalized growth,"locus YJL187C, strain SWE1 (second series), stronger effect = lower value",0.952
same,normalized growth,"locus YJL187C, strain SWE1, stronger effect = lower value",1.02
